Results published in PubChem BioAssay (NCATS).
Unmarked numbers belong to inactive results. Results filed as inconclusive are left out. Entries that show only a call come without a potency. Activity calls are given as the source filed them. Unless noted, calls come from the whole dose curve.

Experiments:
[1] = target: Cytochrome P450 1A2 (Homo sapiens) (UniProt P05177); assay: p450-cyp1a2 (AID 410); note: potency is the fitted concentration of half-maximal effect
Procedure, shortened: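 O-Demethylation of luciferin 6' methyl ether by human CYP1A2 is monitored as luciferase luminescence. Substrate sits at Km (100uM); enzyme is 20nM. Values are scaled to 57 uM furafylline as maximal inhibition.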

[2] = target: Mitogen-activated protein kinase 10 (Mus musculus) (UniProt Q61831); assay: JNK3 AlphaScreen Assay (AID 530; active = well fitted curve in either direction with a large enough effect, not every such curve was filed as active;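 note: kinase came from lysate of stimulated human HepG2 cells; signal reports phosphorylation of biotinylated GST-cJun 1-79 at Ser73 with 10 µM ATP; series mostly up to about 57 µM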)
Procedure, shortened: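 Activity was read by AlphaScreen after JNK3-containing HepG2 lysate (cytokine pre-activated) phosphorylated biotinylated GST-cJun with 10 uM ATP at room temperature. Phospho-Ser73 cJun antibody with Protein-A acceptor beads provided detection.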

[3] = target: 3',5'-cyclic-AMP phosphodiesterase 4B (Homo sapiens) (UniProt Q07343); assay: qHTS Assay for Inhibitors of PDE-IV (AID 607; active = well fitted activation curve with a large enough effect in the main read-out, with a control signal flat, not every such curve was filed as active)
Chain of 3',5'-cyclic-AMP phosphodiesterase 4B (Homo sapiens) (Q07343 whole entry, looked up): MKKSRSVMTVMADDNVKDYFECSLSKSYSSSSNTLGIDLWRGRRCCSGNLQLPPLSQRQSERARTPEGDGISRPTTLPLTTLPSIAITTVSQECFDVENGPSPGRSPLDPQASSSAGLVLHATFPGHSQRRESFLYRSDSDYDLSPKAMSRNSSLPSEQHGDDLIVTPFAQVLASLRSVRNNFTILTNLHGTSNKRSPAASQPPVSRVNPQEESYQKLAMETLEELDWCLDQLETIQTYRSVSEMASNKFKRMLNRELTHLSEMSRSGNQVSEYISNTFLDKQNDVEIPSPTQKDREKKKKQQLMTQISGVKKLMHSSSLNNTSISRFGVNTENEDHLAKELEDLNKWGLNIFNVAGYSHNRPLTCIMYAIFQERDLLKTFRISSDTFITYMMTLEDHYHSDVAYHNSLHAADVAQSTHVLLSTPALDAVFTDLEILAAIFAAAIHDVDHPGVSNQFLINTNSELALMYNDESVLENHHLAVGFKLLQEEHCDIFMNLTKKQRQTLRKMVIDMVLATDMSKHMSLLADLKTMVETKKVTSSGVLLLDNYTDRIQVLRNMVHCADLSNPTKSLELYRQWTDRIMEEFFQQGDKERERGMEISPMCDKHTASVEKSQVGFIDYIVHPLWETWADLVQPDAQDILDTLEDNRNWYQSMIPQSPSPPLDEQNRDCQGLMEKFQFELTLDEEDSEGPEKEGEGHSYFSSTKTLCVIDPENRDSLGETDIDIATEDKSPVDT
Procedure, shortened: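 Cell-based read-out of cAMP via a modified cyclic nucleotide-gated channel and membrane potential dye (535/590 nm) in HEK293 cells expressing PDE4 endogenously. Compounds tested up to 22.9 uM final; 100 uM RO 20-1724 reference.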

[4] = target: Glucocorticoid receptor (Homo sapiens) (UniProt P04150); assay: GR-EFC Redistribution (AID 451); conditions: CHO-K1 GR-EFC translocation, beta-gal luminescence, 2 h; note: potency is the fitted concentration of half-maximal effect
Chain of Glucocorticoid receptor (Homo sapiens) (P04150 whole entry, looked up, the tested form may be a part): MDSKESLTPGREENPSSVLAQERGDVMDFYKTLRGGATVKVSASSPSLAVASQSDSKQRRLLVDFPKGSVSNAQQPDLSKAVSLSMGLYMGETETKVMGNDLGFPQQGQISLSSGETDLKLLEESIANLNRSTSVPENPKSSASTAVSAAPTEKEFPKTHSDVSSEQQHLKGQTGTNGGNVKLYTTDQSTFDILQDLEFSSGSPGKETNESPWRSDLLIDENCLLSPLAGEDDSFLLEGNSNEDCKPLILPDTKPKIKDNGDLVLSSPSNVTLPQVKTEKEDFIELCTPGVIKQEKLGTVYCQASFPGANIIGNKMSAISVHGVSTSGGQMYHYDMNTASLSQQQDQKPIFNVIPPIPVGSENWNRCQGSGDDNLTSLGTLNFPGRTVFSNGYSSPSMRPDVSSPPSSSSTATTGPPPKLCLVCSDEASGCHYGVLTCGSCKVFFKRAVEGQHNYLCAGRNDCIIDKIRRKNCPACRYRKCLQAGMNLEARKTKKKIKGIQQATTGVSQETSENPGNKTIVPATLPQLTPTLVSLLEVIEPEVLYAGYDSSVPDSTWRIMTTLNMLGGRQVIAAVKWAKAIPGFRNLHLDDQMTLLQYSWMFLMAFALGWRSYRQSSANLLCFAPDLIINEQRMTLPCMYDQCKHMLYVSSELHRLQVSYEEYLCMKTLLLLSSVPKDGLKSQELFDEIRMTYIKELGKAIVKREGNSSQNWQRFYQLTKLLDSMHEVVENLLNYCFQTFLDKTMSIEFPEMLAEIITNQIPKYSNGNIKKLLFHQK
Procedure, shortened: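 CHO-K1 cells expressing nuclear EA and GR-ED fragments of b-gal; compounds titrated up to 46 uM final, 2 h at 37 C. GR nuclear translocation read as complemented b-gal luminescence after 1 h RT detection.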

[5] = target: Cytochrome P450 2C9 (Homo sapiens) (UniProt P11712); assay: qHTS Assay for Inhibitors and Substrates of Cytochrome P450 2C9 (AID 883; active = well fitted inhibition curve with a large enough effect; note: nearly all actives have a fitted effect of over 60% in size)
Chain of Cytochrome P450 2C9 (Homo sapiens) (P11712 whole entry, looked up): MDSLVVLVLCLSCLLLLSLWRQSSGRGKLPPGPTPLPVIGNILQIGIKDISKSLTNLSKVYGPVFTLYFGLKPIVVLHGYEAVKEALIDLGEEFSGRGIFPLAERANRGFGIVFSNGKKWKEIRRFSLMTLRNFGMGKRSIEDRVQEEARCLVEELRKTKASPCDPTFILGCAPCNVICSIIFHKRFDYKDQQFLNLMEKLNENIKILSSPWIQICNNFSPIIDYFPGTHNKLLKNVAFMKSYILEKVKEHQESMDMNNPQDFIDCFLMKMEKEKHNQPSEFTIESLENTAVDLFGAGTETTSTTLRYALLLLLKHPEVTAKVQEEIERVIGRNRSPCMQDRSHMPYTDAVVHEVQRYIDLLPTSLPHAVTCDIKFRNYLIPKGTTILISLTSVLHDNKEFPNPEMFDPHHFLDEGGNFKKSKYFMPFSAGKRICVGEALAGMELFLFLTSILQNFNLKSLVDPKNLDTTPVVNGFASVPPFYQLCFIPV
Procedure, shortened: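 10nM CYP2C9 + 100uM Luciferin-H (=KM), 25mM KPO4; cpd 10 min 37C; NADPH regen, 60 min 37C; stop/detect with P450 Glo-Buffer 20 min; luminescence. Norm. to 57uM sulphaphenazole as full inhibition.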

[6] = target: Cytochrome P450 2D6 (Homo sapiens) (UniProt P10635); assay: qHTS Assay for Inhibitors and Substrates of Cytochrome P450 2D6 (AID 891; active = well fitted inhibition curve with a large enough effect;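 note: luciferin methyl ether substrate demethylated by CYP2D6 with NADPH regeneration; nearly all actives have a fitted effect of over 60% in size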)
Chain of Cytochrome P450 2D6 (Homo sapiens) (P10635 whole entry, looked up): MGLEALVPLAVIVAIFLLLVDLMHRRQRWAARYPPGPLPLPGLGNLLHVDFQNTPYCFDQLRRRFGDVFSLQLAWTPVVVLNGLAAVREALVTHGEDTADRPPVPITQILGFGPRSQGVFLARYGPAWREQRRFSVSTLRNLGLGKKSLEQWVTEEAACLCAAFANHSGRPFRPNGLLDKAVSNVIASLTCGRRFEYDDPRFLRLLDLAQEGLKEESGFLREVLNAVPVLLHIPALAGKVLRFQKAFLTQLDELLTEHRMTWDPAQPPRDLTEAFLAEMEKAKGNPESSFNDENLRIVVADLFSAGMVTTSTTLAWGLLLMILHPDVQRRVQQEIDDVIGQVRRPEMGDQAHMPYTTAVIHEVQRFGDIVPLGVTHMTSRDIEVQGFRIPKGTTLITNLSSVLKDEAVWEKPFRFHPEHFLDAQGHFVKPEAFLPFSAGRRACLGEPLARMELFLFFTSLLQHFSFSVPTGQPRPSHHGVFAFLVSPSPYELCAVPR
Procedure, shortened: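 Luminescent read-out of luciferin formed by 5 nM human CYP2D6 demethylating 30 uM Luciferin-ME EGE (Km level) over 60 min at room temperature after NADPH regeneration addition. Data normalized to full inhibition by 1.43 uM quinidine.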

[7] = target: Cytochrome P450 2C19 (Homo sapiens) (UniProt P33261); assay: qHTS Assay for Inhibitors and Substrates of Cytochrome P450 2C19 (AID 899; active = well fitted inhibition curve with a large enough effect; note: nearly all actives have a fitted effect of over 60% in size)
Chain of Cytochrome P450 2C19 (Homo sapiens) (P33261 whole entry, looked up): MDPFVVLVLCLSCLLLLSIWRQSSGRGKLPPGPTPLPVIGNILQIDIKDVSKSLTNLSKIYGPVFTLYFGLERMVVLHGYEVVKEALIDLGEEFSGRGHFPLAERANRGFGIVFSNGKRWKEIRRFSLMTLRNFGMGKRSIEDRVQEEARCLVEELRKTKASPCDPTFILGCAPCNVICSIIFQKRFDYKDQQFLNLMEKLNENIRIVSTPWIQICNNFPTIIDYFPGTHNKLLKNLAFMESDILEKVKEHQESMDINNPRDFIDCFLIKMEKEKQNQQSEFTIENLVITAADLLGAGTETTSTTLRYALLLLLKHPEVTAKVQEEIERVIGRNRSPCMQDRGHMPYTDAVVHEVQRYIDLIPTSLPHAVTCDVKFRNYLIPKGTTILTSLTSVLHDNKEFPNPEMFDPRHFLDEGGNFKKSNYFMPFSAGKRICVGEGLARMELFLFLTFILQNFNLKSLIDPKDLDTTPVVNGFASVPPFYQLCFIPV
Procedure, shortened: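 Luminescent read-out of luciferin formed from Luciferin-H EGE (10uM, equal to KM). Enzyme 5nM in 50mM KPO4; compound added, 10 min at 37C, then NADPH regenerating system for 60 min at 37C. Full inhibition defined by 57uM ketoconazole.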

Chain of Cytochrome P450 1A2 (Homo sapiens) (P05177 whole entry, looked up): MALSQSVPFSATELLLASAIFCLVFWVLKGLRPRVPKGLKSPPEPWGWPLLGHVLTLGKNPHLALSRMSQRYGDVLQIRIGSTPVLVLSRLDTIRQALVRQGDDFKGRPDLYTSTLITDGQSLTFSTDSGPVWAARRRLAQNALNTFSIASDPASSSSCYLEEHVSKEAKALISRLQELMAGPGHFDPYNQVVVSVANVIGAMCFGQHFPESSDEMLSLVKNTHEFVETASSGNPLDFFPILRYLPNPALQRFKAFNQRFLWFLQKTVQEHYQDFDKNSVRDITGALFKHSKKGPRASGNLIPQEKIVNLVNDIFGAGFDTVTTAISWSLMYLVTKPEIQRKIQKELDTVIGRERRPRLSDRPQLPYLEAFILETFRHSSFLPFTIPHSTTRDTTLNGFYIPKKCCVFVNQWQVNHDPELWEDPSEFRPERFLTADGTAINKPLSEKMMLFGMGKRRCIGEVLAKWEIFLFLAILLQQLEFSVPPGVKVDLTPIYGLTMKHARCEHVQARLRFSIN

SMILES | Potency [1] | Potency [2] | Potency [3] | Potency [4] [µM] | Potency [5] | Potency [6] | Potency [7]
COC(=O)[C@@]1(Cc2ccc(F)cc2)[C@H]2c3cc(C(=O)N(C)C)n(Cc4cccc5ccccc45)c3C[C@H]2CN1C(=O)c1ccccc1 | 6.31 µM (active) | inactive | inactive |  |  |  | 
O=C(N[C@@H](c1ccccc1)[C@@H]1C[C@H]1C(=O)O)OCc1ccccc1 | 20 µM (active) | inactive | inactive |  |  |  | 
CC(C)[C@@H](CC(=O)N[C@@H]1CCNC[C@H]1C(=O)N[C@H](CC(=O)N[C@@H](CCC(=O)O)CC(=O)O)Cc1c[nH]c2ccccc12)NC(=O)C[C@H](Cc1c[nH]c2ccccc12)NC(=O)[C@@H]1CNCC[C@H]1N | inactive |  | inactive | > 46 | inactive | inactive | inactive
CC(C)c1cccc2nc3c(c(C(C)(C)C)c12)Cn1c-3cccc1=O | 12.6 µM (active) | inactive |  |  |  |  | 
CC(C)[C@@H](CC(=O)N[C@@H]1CCCC[C@H]1C(=O)N[C@H](CC(=O)N[C@@H](CCC(=O)O)CC(=O)O)Cc1c[nH]c2ccccc12)NC(=O)C[C@H](Cc1c[nH]c2ccccc12)NC(=O)[C@@H]1CNCC[C@H]1N | inactive |  | inactive | > 46 |  | inactive | inactive
CC(C)C[C@@H](CC(=O)N[C@@H](CCC(=O)O)CC(=O)O)NC(=O)[C@@H]1CNCC[C@H]1NC(=O)C[C@@H](NC(=O)C[C@H](CO)NC(=O)[C@@H]1CNCC[C@H]1N)C(C)C | inactive |  | inactive | > 46 |  | inactive | inactive
CC1=C(C(=O)OCc2ccccc2)C(c2ccccc2)NC(=O)N1CCCCCC(=O)O (configuration not stated) | 20 µM (active) | inactive | inactive |  |  |  | 
COC(=O)[C@@]1(Cc2ccc(OC)cc2)[C@H]2c3cc(C(=O)N4CCCC4)n(CCc4c[nH]c5ccc(OC)cc45)c3C[C@H]2CN1C(=O)c1ccccc1 | 10 µM (active) | inactive | inactive |  |  |  | 
NCCC[C@@H](CC(=O)N[C@@H]1CCCC[C@H]1C(=O)N[C@H](CC(=O)N[C@@H](CCC(=O)O)CC(=O)O)Cc1c[nH]c2ccccc12)NC(=O)C[C@H](Cc1c[nH]c2ccccc12)NC(=O)[C@@H]1CCCC[C@H]1N | inactive |  |  | > 46 | inactive | inactive | inactive
CC(C)C[C@@H](CC(=O)N[C@H](CC(=O)N[C@@H]1CCCC[C@H]1C(=O)N[C@H](CC(=O)N[C@@H](CCC(=O)O)CC(=O)O)CC(C)C)C(C)C)NC(=O)[C@@H]1CNCC[C@H]1N | inactive |  | inactive | > 46 |  | inactive | 
COC(=O)[C@@]1(Cc2ccccc2)[C@H]2c3cc(C(=O)N(C)C)n(CCN4CNCC4=O)c3C[C@H]2CN1C(=O)c1ccccc1 | 5.01 µM (active) | inactive | inactive |  |  |  | 
